Results reported in the supplement of paper PMC6555819.

Columns and labels:
Test in all cases: PBM binding z-score (relative to random genomic background probes); higher = stronger binding; sequences stand for … in GC…GCGATTGACAGCGTAGAATGAAGG
[1] = system: FXR:RXRa (NR concentration 270 nM, RXRa partner concentration 90 nM)
Method in brief: (§1)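 Binding z-scores take random background probes as their reference. They come from custom Agilent 4×180K protein-binding microarrays incubated 1 h with ligand-free nuclear receptor dimers, with antibodies against each partner (one per run) detecting binding. Scanned fluorescence was regression-normalized.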

[2] = system: LXRa:RXRa (NR concentration 270 nM, RXRa partner concentration 90 nM)
Method in brief: as §1

[3] = system: LXRa homodimer (NR concentration 270 nM)
Method in brief: as §1

[4] = system: LXRb:RXRa (NR concentration 270 nM, RXRa partner concentration 90 nM)
Method in brief: as §1

[5] = system: LXRb homodimer (NR concentration 270 nM)
Method in brief: as §1

[6] = system: PPARa:RXRa (NR concentration 270 nM, RXRa partner concentration 90 nM)
Method in brief: as §1

[7] = system: PPARg:RXRa (NR concentration 180 nM, RXRa partner concentration 90 nM)
Method in brief: as §1

[8] = system: PPARg:RXRa 270nM:90nM, anti-RXR (NR concentration 270 nM, RXRa partner concentration 90 nM)
Method in brief: as §1

[9] = system: PPARg:RXRa 30nM:10nM, anti-RXR (NR concentration 30 nM, RXRa partner concentration 10 nM)
Method in brief: as §1

[10] = system: PPARg:RXRa 90nM:30nM, anti-RXR (NR concentration 90 nM, RXRa partner concentration 30 nM)
Method in brief: as §1

Sequence | PBM binding z-score [1] | PBM binding z-score [2] | PBM binding z-score [3] | PBM binding z-score [4] | PBM binding z-score [5] | PBM binding z-score [6] | PBM binding z-score [7] | PBM binding z-score [8] | PBM binding z-score [9] | PBM binding z-score [10]
ATCTATAGGTAAGACTCAGTTCAGTGAAGAACGC | 0.179 | 0.424 | 0.389 | 0.171 | 0.635 | 0.073 | 0.534 | 0.23 | 0.292 | 0.169
CTCGAAAGGTCGTGCTCAGGTTAGTATACCAAAC | 5.58 | 4.22 | 0.511 | 3.78 | 0.719 | 5.12 | 2.57 | 3.75 | 0.966 | 2.37
ATATGTAGGTTAGCCGGGGTCATTCAGACTAGGC | 5.13 | 5.67 | 3.14 | 4.72 | 0.687 | 5.6 | 6.59 | 5.96 | 3.47 | 5.29
GGAACGAGGGCAAAGATGATAGCATCTGTCGACG | 0.376 | 0.281 | -0.604 | 0.258 | -0.642 | 2.65 | 3.63 | 4.6 | 2.92 | 4.39
CCAGACAGGTGACAGGTAACTCAGTCTGGTACGC | -0.312 | -0.0899 | -0.169 | -0.0936 | -0.582 | 0.79 | 1.37 | 1.4 | 0.0561 | 0.74
TCTTGGAGGACACGAAGGTCAGAGCTTTCCAGAG | 1.51 | 1.47 | 0.0796 | 1.27 | -0.69 | 2.1 | 0.905 | 2.2 | 2.51 | 2.31
ATATGTAGGTTAATGGTCATTCAGGTTGGTTCGC | 0.826 | 1.09 | 0.821 | 1.24 | 0.469 | 4.6 | 7.74 | 7.54 | 6.76 | 7.88
ATCGAAGGGTCGAGGTGAGTATAGAGAAAGGGAA | 1.41 | 1.24 | 0.0219 | 1.19 | 0.389 | 2.62 | 1.49 | 1.28 | 0.548 | 0.905
CCGACTGGGGCAGAACGGTTACCATACCATCCGG | -0.431 | -0.676 | -0.691 | -0.711 | -1.24 | -0.574 | 0.748 | -0.447 | -0.36 | -1.03
TCTCGGAGGACACGAAGGACAGAGCTTTCCAGAG | 0.358 | -0.306 | -0.452 | -0.355 | -1.07 | -0.0833 | 0.271 | 0.836 | 2.13 | 1.3
AGAACTAGGGCAATGAGTTGATAGCACGGGTGGC | -0.0132 | -0.254 | -0.285 | -0.631 | -0.61 | 2.48 | 4.11 | 3.2 | 1.29 | 2.41
CGAACTAGGTCATGGACAGGACAGTGAATAGTAA | 3.85 | 2.37 | -0.0954 | 1.81 | -0.546 | 4.79 | 8.05 | 6.56 | 4.17 | 6.19
ATACCAAGGTGATCGTGAAGTCGTTGATACTAAC | 0.402 | 0.225 | 0.0745 | 0.448 | -0.0277 | 0.429 | 0.37 | 0.481 | -0.0865 | 0.2
ACTAGTTGGTCAGCTGAGGTCACACAGAATTCGG | 3.75 | 3.32 | 2.31 | 3.64 | 0.768 | 3.8 | 1.87 | 2.46 | 0.831 | 1.73
ATATGTAGGTTACATCCCGGTCATTCAGGCTATG | 1.09 | 3.77 | 3.88 | 1.83 | 1.18 | 3.66 | 4.96 | 4.25 | 1.8 | 3.35
TCTTGTAGATCAGCAGGTAAAGAAAGCTGGCCAA | 0.051 | 0.0639 | -0.443 | -0.119 | -0.519 | 0.422 | -0.331 | 0.955 | 2.5 | 1.69
GGAACGAGGGCAAGTTAATAGCAGAGTTTGATGG | 0.629 | 0.178 | -0.0244 | 0.334 | -0.49 | 1.53 | 1.14 | 0.86 | 0.37 | 0.378
TCTTGTAGATCAGCAGGTTAAGAACGCTGGCCAA | -0.138 | -0.0946 | -0.388 | 0.178 | -0.52 | 0.745 | -0.296 | 1.38 | 2.39 | 1.59
TCTTCTAGATCAATAGAGGTTAAGAAAGTGCGCT | 0.907 | 3.4 | 0.664 | 1.92 | 0.831 | 1.9 | 0.156 | 2 | 3.32 | 2.76
CCTCCTGGGCCAAAAAGGTCATTGATGCCGATAA | 3.19 | 3.89 | 2.81 | 4.12 | 0.202 | 4.47 | 0.997 | 2.63 | 0.448 | 1.63
TCTTGAAGATCAATAGAGGTTAAGAAAGTGCGCT | 1.21 | 3.88 | 0.18 | 1.99 | -0.548 | 1.79 | -0.0471 | 1.56 | 2.76 | 2.46
GCTTACGGGTCTAAGGTTATAGCATGAATAGAAT | 0.749 | 0.664 | -0.0717 | 1.2 | -0.249 | 2.66 | 3.28 | 4.67 | 3.06 | 4.64
GCTCGGAGGACAAAGTCAGAGCTTTGTCCGTAGA | -0.547 | -0.56 | -0.429 | -0.512 | -0.588 | -0.568 | -1.55 | -0.786 | -1.61 | -0.843
CGAACGAGGGCATGAGCTGATAGCAAATGCCGAT | 0.486 | 0.253 | -0.266 | 0.0131 | -0.954 | 1.39 | 1.02 | 0.67 | -0.212 | 0.364

Sequence | PBM binding z-score [1] | PBM binding z-score [2] | PBM binding z-score [3] | PBM binding z-score [4] | PBM binding z-score [5] | PBM binding z-score [6] | PBM binding z-score [7] | PBM binding z-score [8] | PBM binding z-score [9] | PBM binding z-score [10]
ACTCGGAGGACAAAGGACAGAGCTACGCCAGTGA | -0.12 | -0.373 | -0.502 | -0.866 | -0.449 | -0.215 | 1.23 | 1.16 | 0.109 | 0.942
ATATGTAGGTTACATCCGGGTCATTCGGGCTATG | 2.27 | 4.61 | 1.71 | 2.96 | 1.11 | 4.42 | 5.83 | 5.08 | 2.18 | 4.17
CCTACTGGGCCAAAGGTCATTTATTCCAATGCTC | 4.91 | 5.02 | 5.54 | 5.19 | 1.7 | 6.68 | 12.4 | 10.4 | 11 | 11.5
CCAGACAGGTGAGAAGGTGACTCAGCCTCGATTA | 0.0148 | -0.0121 | -0.103 | 0.201 | -0.178 | 0.868 | 0.495 | 0.694 | -0.409 | 0.222
TCTTGTAAATCAATAGAGGTTAAGAAAGTGCGCT | 0.793 | 3.32 | 0.658 | 1.86 | 0.26 | 1.86 | 0.0624 | 1.82 | 3.77 | 2.44
CTCGAAAGGTCGTGCTCACGTGAGTATACCAAAC | 5.21 | 3.95 | 0.0228 | 3.69 | 0.397 | 5.07 | 2.9 | 3.42 | 0.773 | 2.12
CCTACTGGGCCACCAGGTCATTGATATCAACGTT | 1.25 | 1.07 | 0.943 | 1.56 | -0.0133 | 3.16 | 4.32 | 4.3 | 1.41 | 3.26
CCTGCTAGGTCACGGTCAGCTAATCTACAGTATG | 4.56 | 3.65 | 0.541 | 2.45 | 0.134 | 4.05 | 4.31 | 4.17 | 1.72 | 3.2
ACAGACAGGTGATGAAGGTAACTCATGCTATCAT | -0.264 | -0.284 | 0.081 | -0.0857 | -0.304 | 0.0179 | 0.862 | -0.0647 | 0.121 | -0.0244
ATCTCTAGGTAAAGATAGTTCACTGAATGCAAAT | 0.402 | 4.91 | 1.11 | 1.37 | 0.641 | 1.26 | 0.98 | 0.827 | 0.387 | 0.797
ATCTCTAGGTAACAAGTTCAGTGTAAGAGAGGAC | 0.924 | 0.672 | 0.835 | 0.727 | 1.14 | 1.52 | 1.37 | 2.11 | 0.896 | 1.48
CCTACTGGGCAATTCAGAGGTCATTGATCATATG | 2.49 | 4.41 | 6.82 | 3.68 | 0.374 | 3.51 | 0.682 | 2.06 | 0.0551 | 0.942
CCTCGGAGCACAGAAGGTCAGAGCTGTCCGCTTT | 1.68 | 2.17 | 0.231 | 1.21 | -0.905 | 1.97 | -0.336 | 0.536 | -1.06 | -0.433
TCGAGTAGGTTACCACTGGGGCATTCAGCTTTCT | -0.222 | 0.889 | -0.872 | 0.314 | -0.76 | 1.04 | 0.354 | 1.12 | 0.971 | 0.965
TCATATAGGTAAATGCTAGGTGAAAGTGCGATCT | 1.14 | 1.17 | 0.315 | 0.829 | 0.24 | 1.87 | 1.89 | 3.48 | 3.99 | 3.81
GCTGCTAGGTCCACTGATGGTCAGCTAAAGCTCG | -0.489 | -0.3 | -0.698 | -0.586 | -0.746 | -0.509 | -0.592 | -0.813 | -0.963 | -0.946
ATATGTTGGTTATCGGGTCATTCAGTTTGCGCAT | 2.39 | 2.42 | 1.49 | 2.76 | 1.77 | 2.86 | 1.7 | 2.19 | 0.577 | 1.65
CGAACTAGGTCATCTAGGACAGTGAATACATTGA | 4.09 | 2.49 | 0.484 | 2.12 | -0.144 | 4.72 | 7.33 | 6.44 | 3.66 | 5.7
TCTTGTAGATCAATAGAGGTTGAGAAAGTGCGCT | 0.33 | 0.354 | -0.0207 | 0.212 | -0.126 | 0.471 | -0.324 | 1.44 | 2.63 | 1.98
ATCTCTAGTTAAAGATAGTTCAGTGAATGCAAAT | 0.285 | 1.29 | 0.86 | 0.823 | 0.612 | 0.58 | 0.585 | 0.484 | 0.404 | 0.51
AGTCAAAGTTCACTAGGGAACGTAAGATTCAGCT | 5.18 | 5.47 | 2.42 | 3.27 | 0.67 | 4.19 | 6.45 | 6.13 | 3.52 | 5.22
TCATATAGGTAAATGCTAAGTGAAAGTCCGATCT | 1.1 | 0.928 | 0.284 | 0.773 | -0.0273 | 1.17 | 0.762 | 2.04 | 3.9 | 2.9
TCTGCTAGGTCAACGAGGGTCAGCTAATCTGCTA | 4.68 | 4.83 | 0.398 | 3.04 | 0.26 | 4.27 | 3.36 | 3.79 | 2.12 | 3.02
GATACAGGGTCAAGGCCAGACTACGCGTATTGAT | 6.8 | 3.95 | 0.21 | 3.72 | -0.0563 | 5.69 | 6.16 | 5.88 | 2.85 | 4.87
